# Measurements published in PubChem BioAssay (NCI).
# This is part of a sample that, as a whole, favours compounds with a hit. Of some 79,000 tested, about 15% had one in any assay. Values without a mark were called inactive. Active and inactive are the calls of the source. Rule as the data show it: active = growth inhibition above about 70%; inactive = the rest.
# Key:
# [1] = NCI Yeast Anticancer Drug Screen. Data for the rad50 strain (AID 155);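 also: 0% = growth of vehicle-only cultures of the same strain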; details: S. cerevisiae rad50 strain growth inhibition; at 50.0 µM; hits give high values
# Summary of the method: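 Cells are treated with compound, grown, and their growth is then scored against vehicle-only cultures of the same repair-deficient yeast strain.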
# [2] = NCI Yeast Anticancer Drug Screen. Data for the mec2-1 strain (AID 157); details: S. cerevisiae mec2-1 strain, at 50.0 µM, hits give high values
# Summary of the method: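 Vehicle-treated cultures served as reference for growth inhibition of compound-exposed mec2-1 yeast.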
# [3] = NCI Yeast Anticancer Drug Screen. Data for the sgs1 mgt1 strain (AID 161);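 also: 0% = growth of cultures given vehicle only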; details: S. cerevisiae sgs1 mgt1 strain, at 50.0 µM, hits give high values
# Summary of the method: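 Genetically altered yeast, compound exposure, growth inhibition relative to vehicle.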
# [4] = NCI Yeast Anticancer Drug Screen. Data for the cln2 rad14 strain (AID 165);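 also: 0% = growth equal to vehicle treated cultures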; details: S. cerevisiae cln2 rad14 strain, at 50.0 µM, hits give high values
# Summary of the method: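 Each compound was tested on cln2 rad14 yeast. Inhibition of growth was calculated against vehicle-exposed controls.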
# [5] = NCI Yeast Anticancer Drug Screen. Data for the bub3 strain (AID 167); details: S. cerevisiae bub3 mutant strain, at 50.0 µM, hits give high values
# Summary of the method: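 Part of a panel of yeast mutants defective in DNA damage repair or cell cycle regulation. Each strain is grown with compound, and inhibition is calculated relative to solvent-treated cultures.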
# [6] = NCI Yeast Anticancer Drug Screen. Data for the mlh1 rad18 strain (AID 175); details: S. cerevisiae mlh1 rad18 strain growth inhibition; at 50.0 µM; hits give high values
# Summary of the method: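 Vehicle-treated cultures served as the reference for growth inhibition in a yeast strain carrying DNA damage repair alterations exposed to each compound.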
SMILES,growth inhibition [1],growth inhibition [2],growth inhibition [3],growth inhibition [4] [%],growth inhibition [5],growth inhibition [6]
COc1cc2c3c(c1OC)-c1[nH]c4ccccc4c1C1CCCN(CC2)C31 (stereo unspecified),-54.9%,-19.9%,-20.4%,-29.9,-16.4%,-11.7%
Cc1cc2c(c(C(=O)NCCC(=O)N[C@@H](C)C(=O)OCc3ccccc3)c1)Oc1c(cc(C)cc1C(=O)NCCC(=O)N[C@@H](C)C(=O)OCc1ccccc1)S2,24%,10.8%,30.1%,28.8,-9.8%,27.1%
CC1CCC2CCCCC2/C1=N\NC(N)=O (stereo unspecified),-10.8%,-3.9%,3.95%,2.35,0.25%,-16.7%
COc1ccc(C(=O)N=C(N)n2nc(C)cc2C)cc1,-37.8%,-1.35%,-1%,-16.1,31.9%,-0.75%
CC1C(=NO)C(C)C(c2ccccc2)N(N=O)C1c1ccccc1 (stereo unspecified),-12.6%,-20.5%,-6.1%,3.25,0.45%,26.4%
[Cl][Pt+2][Cl].[NH-]C1CCCCC1C1CCCCC1[NH-] (stereo unspecified),14.6%,-12.4%,-29.2%,-41.2,-29.8%,-27.4%
CC(C)C1CC[C@H](C)C[C@@H]1OC(=O)C(C(=O)O[C@H]1C[C@@H](C)CCC1C(C)C)C(O)[C@@H]1OC(C)(C)O[C@H]1C1COC(C)(C)O1 (stereo partly specified),73.8% (active),90.8% (active),91.9% (active),44.7,90.8% (active),56.9%
CC1CCOC(c2ccc(O)cc2)O1 (stereo unspecified),-4.05%,-13.1%,-4.65%,-29.3,-14.4%,-3.75%
C[Si](C)(C)Nc1ncnc2c1ncn2[Si](C)(C)C,14.6%,4.85%,21.6%,-9.3,2.85%,7.05%
CSc1cccc(N)c1,-23.6%,-12.4%,-46.1%,6.1,-6.8%,-5.65%
CCNC(=S)OC1CCC2(C)C(=CCC3C2CCC2(C)C(C(C)CCC(CC)C(C)C)CCC32)C1 (stereo unspecified),-1.7%,6.6%,-11.6%,-24.4,-1.55%,-23.8%
CC(O)COC(C)COC(C)c1ccccc1 (stereo unspecified),1.6%,0.3%,-4%,-2.35,2.2%,4.65%
CC1(C)CC(O)CC(C)(C)N1.CC1(C)CC(O)CC(C)(C)N1.CC1(C)CC(O)CC(C)(C)N1.CC1(C)CC(O)CC(C)(C)N1.Cl.[Ti],-2.95%,-4.45%,12.9%,17.8,26.1%,10.5%
CCCCCC/C=C\CCCCCCCCCC1=CC(=O)C=C(OC)C1=O,-1.35%,-10.2%,-19%,-83.8,-31.4%,-11.7%
C/C=C/C=C/C(=O)OCC,31.8%,-2.25%,-16.4%,-2.4,15.2%,14.3%
CC(CNC(N)=O)NC(N)=O (stereo unspecified),-23.8%,-15.8%,-32.4%,11.4,-19.6%,-24.4%
CCOC(=O)C(C)c1nc2cc(F)c(F)cc2[nH]c1=O (stereo unspecified),-5.45%,26.5%,9%,2.6,4.1%,-19.4%
O=c1c(Cl)c(-c2cccc3ccccc23)oc2ccccc12,-14.3%,1.8%,4.2%,-40.6,9.2%,-15.4%

SMILES,growth inhibition [1],growth inhibition [2],growth inhibition [3],growth inhibition [4] [%],growth inhibition [5],growth inhibition [6]
CN(C)C(=O)C1C2C=CC(CCC2)C1C(=O)N(C)C (stereo unspecified),13.1%,15.6%,15.8%,13.7,15.7%,14.1%
CC(=O)Nc1cc2c(s1)CCC1CC(=O)NN=C21 (stereo unspecified),-12.4%,-25.6%,-31.8%,1.9,-9.35%,-11.5%
CCC(CC)c1nc2c([nH]1)c(=O)n(C)c(=O)n2C,-34%,8.1%,5.3%,-32.5,-7.2%,-10.3%
C=C1CC[N+]2(CCCCCC)CCCC12 (stereo unspecified),2.5%,27.4%,11.3%,-1.4,25.4%,21.6%
COc1ccc(/C=N/NC(=O)c2ccc(N)cc2)c(OC)c1,5.7%,9.4%,10%,-0.9,14.2%,13%
O=C1C=C(Sc2ccccc2)c2nccc3c2c1nc1ccccc13,34.9%,7.6%,20.4%,6.55,20.1%,30%
C[C@@H](C1CC[C@H]2[C@@H]3[C@@H]4O[C@@H]4[C@@]4(O)CC=CC(=O)[C@]4(C)[C@H]3C[C@H](O)[C@]12C)[C@H]1C[C@]2(C)O[C@]2(C)C(=O)O1 (stereo partly specified),1.35%,-3.25%,-2.9%,29.5,2.65%,-48.6%
O=S(=O)(O/C(=C(\OS(=O)(=O)C(F)(F)F)c1ccccc1)c1ccccc1)C(F)(F)F,6.9%,-20.2%,-21.1%,-4.8,-2.65%,10%
COc1ccc(/C(=N/N)c2ccccc2)cc1,3.6%,-40.5%,-23.6%,-42.4,-18.8%,-2.15%
Cc1ccc(NC(=O)N2CC2(C)C)cc1NC(=O)N1CC1(C)C,0.2%,0.55%,2.8%,-1.6,1.2%,4.9%
O=C1c2cccc3c([N+](=O)[O-])ccc(c23)C(=O)N1CC1CCCO1 (stereo unspecified),71.3% (active),51%,87.1% (active),40.8,51.8%,73.5% (active)
CCOC(=O)CCCCCCCCCCCCCCCCC(=O)OCC,30.9%,-31.9%,-14.2%,19.5,7.75%,8.9%
O=C(NCCCCCCNC(=O)OCCSCCn1cc(C(=O)NC(=O)OCc2ccccc2)c(=O)[nH]c1=O)OCCSCCn1cc(C(=O)NC(=O)OCc2ccccc2)c(=O)[nH]c1=O,-21.3%,-23.6%,2.6%,2.55,15.1%,-9.95%
O=C(c1ccc(-c2ccccc2)cc1)N(C(=O)c1cc(N2CCOCC2)ccn1)c1ccc([N+](=O)[O-])cc1,43%,17.8%,45.8%,22.9,-5.6%,8.6%
CN(C)C(=Nc1ccccc1)N(C)N,-1.2%,5.7%,-12.9%,0.75,1.9%,0.95%
C1CCC2C3CCC(O3)C2C1 (stereo unspecified),-4.2%,1.05%,5.4%,-33.7,-39.1%,2.35%
COC(=O)/C=C/CCBr,-13%,-22.1%,-17.6%,-39.1,-5.2%,-11.5%
COC(=O)CC(NC(=O)OCc1ccccc1)C(=O)NCC(=O)NCC(=O)O (stereo unspecified),15.8%,12.7%,-5.65%,14.3,-4.7%,2.5%
